This passage reports outcome and AC50 results from PubChem BioAssay (EPA / NIEHS).

In general, AC50 refers to the concentration giving half of the maximal activity seen.

The structures appear in SMILES notation. Some structures have more than one record in an assay (separate samples or runs), and their calls can disagree. Active and inactive are the calls of the source. How the source made its calls: active means hit-call score of the fitted dose curve at least 0.9, where 1 is the maximum; inactive means score below 0.9.

The nature of the assay: BSK_SAg_Proliferation: Cell Proliferation Assessment in the BioMAP Diversity Plus: SAg Assay (AID 2283095). To be noted: primary human HUVEC with PBMC. How it is done: BSK_SAg is a cell-based, multiplexed-readout assay that uses umbilical vein endothelium and peripheral blood mononuclear cells, a human vascular primary cell co-culture, with measurements taken at 24 hours after chemical dosing in a 96-well plate.BSK_SAg_Proliferation is an assay component in the BSK_SAg assay. It measures protein content, a form of viability reporter, as detected with absorbance signals by Sulforhodamine staining technology. Data from the assay component BSK_SAg_Proliferation was analyzed into 1 assay endpoint. This assay endpoint, BSK_SAg_Proliferation, was analyzed with bidirectional fitting relative to DMSO as the negative control and baseline of activity. Using a type of viability reporter, measures of total protein for gain or loss-of-signal activity can be used to understand the viability at the cellular-level. Furthermore, this assay endpoint can be referred to as a secondary readout, because this assay has produced multiple assay endpoints where this one serves a viability function. To generalize the intended target to other relatable targets, this assay endpoint is annotated to the cell cycle intended target family, where the subfamily is proliferation.
The levels of cell surface (or secreted, indicated by the prefix "s") biomarker endpoints were measured by ELISA. Overt cytotoxicity to cells in confluent adherent cultures (all systems other than the BT system) was assessed by measuring total protein levels using sulforhodamine B (SRB) staining in parallel cultures at the time of biomarker measurements, indicated as SRB endpoints. For proliferation assays for adherent cell types, individual cell types are cultured at sub-confluence and relative cell numbers quantified by SRB staining at time points optimized for each system (48 h: 3C and CASM3C systems; 72 h: BT and HDF3CGF systems; 96 h: SAg system). SRB was performed by staining cells with 0.1% SRB after fixation with 10% TCA and reading wells at 560 nm.Viability and proliferation of PBMC (T cells) was quantified by Alamar Blue reduction for the SAg and BT systems. For PBMC viability (referred to as PBMC Cytotoxicity within the assay endpoint names), cells were plated (75,000/well in a 96-well plate) and then chemical samples added for 1 h before addition of activators, SEB and TSST-1 (20 ng/mL final concentration each). Cells were incubated for 90 h. Then, Alamar Blue (20 uL/well) (Invitrogen, Cat DAL1100) was added for 6 h, and the plates were read with a fluorescence microplate reader at 546/580 nm (excitation/emission). For PBMC proliferation, cells were plated and activated as above but incubated for only 16 h prior to addition of Alamar Blue. Plates were read after 6 h.
In the case of `O=S(=O)(c1ccc(Cl)cc1)c1ccc(Cl)cc1`, the result was inactive.
For `CCOC(=O)/C=C(C)/C=C/C[C@@H](C)CCCC(C)C`, the AC50 is 31.5 µM (active).
Turning to `O=[N+]([O-])c1ccc2c3c(cccc13)CC2`, the outcome was inactive.
As to `CC(=O)[O][Hg][c]1ccccc1`, the AC50 is 0.259 µM (active).
With `COP(=S)(OC)Oc1ccc(S(=O)(=O)N(C)C)cc1`, the outcome was inactive.
`CCN1CCC2(CC1)COc1cc3c(cc12)N(C(=O)c1ccc(-c2ccc(-c4nnc(C)o4)cc2C)cc1)CC3`: the AC50 is 6.95 µM (active).
On to `CC(C)(C)c1cc(O)ccc1O`, for which the AC50 is 1.94 µM (active).
For the compound `CCCCC(CC)CO[N+](=O)[O-]` (stereo not given), the outcome was inactive.
Turning to `Cn1sc(Cl)cc1=O`, the AC50 was 6.46 µM (active).
Turning to `CC(C)c1ccc(CO)cc1`, the outcome was inactive.
In the case of `Oc1cccc2cccnc12`, the AC50 was 4.71 µM (active).
With `CCSC(C)CC1CC(=O)C(C(CC)=NOC/C=C/Cl)=C(O)C1` (stereo not given), the result was inactive.
Regarding `O=C(O)CCC(F)(C(F)(F)F)C(F)(F)F`, the outcome was inactive.
The same measure, in the same setting: as for `C[C@]12CCC(=O)C[C@@H]1CC[C@@H]1[C@@H]2CC[C@]2(C)[C@@H](O)CC[C@@H]12`, the entry is “inactive”.
Still for that read-out and setting: the result for `ClCC(Cl)CCl` reads “inactive”.
With `ClC(Cl)=C(Cl)C(Cl)=C(Cl)Cl`, the half-maximal activity concentration (AC50) is 31.7 µM (active).
Turning to `CC(=O)C(Cl)C(=O)N(C)C` (stereo not given), the AC50 was 20 µM (active).
With `NC(=S)Nc1ccccc1`, the result was inactive.
Regarding `CN(C)N=O`, the outcome was inactive.
For `ClC1=C(Cl)[C@]2(Cl)[C@H]3[C@H]([C@H]4C=C[C@H]3C4)[C@@]1(Cl)C2(Cl)Cl`, the AC50 was 20 µM (active).
On to `CCCCCCCCc1ccc(O)cc1`, for which the AC50 is 19.3 µM (active).
Consider `O=C(O)C(F)(F)C(F)(F)C(F)(F)C(F)(F)C(F)(F)C(F)(F)C(F)(F)C(F)(F)C(F)(F)C(F)(F)F`, for which the outcome was inactive and the AC50 was 32.8 µM (active).
In the case of `O=[N+]([O-])c1ccc(O)c([N+](=O)[O-])c1`, the outcome was inactive.
For the compound `CC(C)CCCCCCOC(=O)c1ccccc1C(=O)OCCCCCCC(C)C`, the outcome was inactive.
For the compound `C=CC(=O)OCCCCCC(C)C`, the outcome was inactive.
Turning to `O=C(O)C(F)(F)C(F)(F)C(F)(F)C(F)(F)C(F)(F)C(F)(F)F`, the outcome was inactive.
On to `BrCCBr`, for which the outcome was inactive.
Consider `NC(=O)O`, for which the result was inactive.
Consider `CC(C)(OO)c1ccccc1`, for which the result was inactive.
As for `O=C1C2(Cl)C3(Cl)C4(Cl)C(Cl)(Cl)C5(Cl)C3(Cl)C1(Cl)C5(Cl)C24Cl` (stereo not given), the AC50 was 4.64 µM (active).
`Nc1ncc([N+](=O)[O-])s1`: the outcome was inactive.
On the same count and under the same terms, the result for `COC(=O)Cc1ccccc1` reads “inactive”.
For the compound `COc1cc(OC)nc(NC(=O)NS(=O)(=O)c2ncccc2C(=O)N(C)C)n1`, the result was inactive.
As for `O=C(Nc1ccc2[nH]ccc2c1)c1cc2cc(F)ccc2n1Cc1cccc(F)c1`, the AC50 is 6.62 µM (active).
Consider `CC(=O)OC(c1ccccc1)C(Cl)(Cl)Cl` (stereo not given), for which the outcome was inactive.
Regarding `Oc1c(I)cc(I)cc1I`, the half-maximal activity concentration (AC50) was 31.9 µM (active).
As to `Nc1cccc2ccccc12`, the result was inactive.
Regarding `C(=NC1CCCCC1)=NC1CCCCC1`, the AC50 was 0.499 µM (active).
Still for that read-out and setting: as for `COP(=S)(OC)Oc1ccc(Sc2ccc(OP(=S)(OC)OC)cc2)cc1`, the figure is 28.8 µM (active).
